Compound activity (PubChem)
DAGLB inh = blocks human DAGLB lipase activity | Q8NCG7 | HEK293T DAGLB membrane lysate, EnzChek fluorogenic substrate | inhibition, % at 5.17 µM | actives 0.059% (n = 340,000) | AID 504411; in the data active means inhibition above about 34%
Target sequence (Q8NCG7 whole entry, looked up): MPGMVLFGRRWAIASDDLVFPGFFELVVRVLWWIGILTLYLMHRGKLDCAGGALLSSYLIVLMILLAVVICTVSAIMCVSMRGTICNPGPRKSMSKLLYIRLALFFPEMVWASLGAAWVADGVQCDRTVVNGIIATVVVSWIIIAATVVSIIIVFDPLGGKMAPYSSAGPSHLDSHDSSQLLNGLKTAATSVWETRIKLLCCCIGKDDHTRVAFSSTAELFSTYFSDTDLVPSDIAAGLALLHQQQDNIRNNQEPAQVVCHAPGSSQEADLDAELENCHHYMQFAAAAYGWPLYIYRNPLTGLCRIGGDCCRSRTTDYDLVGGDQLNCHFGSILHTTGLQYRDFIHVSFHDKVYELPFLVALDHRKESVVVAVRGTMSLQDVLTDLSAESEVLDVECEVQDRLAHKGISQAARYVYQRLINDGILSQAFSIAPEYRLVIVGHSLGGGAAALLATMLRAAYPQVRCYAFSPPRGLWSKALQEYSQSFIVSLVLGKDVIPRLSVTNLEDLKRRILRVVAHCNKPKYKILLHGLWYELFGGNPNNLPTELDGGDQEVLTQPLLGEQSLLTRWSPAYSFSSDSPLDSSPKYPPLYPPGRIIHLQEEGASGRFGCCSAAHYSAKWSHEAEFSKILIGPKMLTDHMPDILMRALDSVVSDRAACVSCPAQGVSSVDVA
PAFAH1B3 inh = blocks human PAF acetylhydrolase 1B catalytic subunit 3; AID 492972; Q15102; actives 0.28% (n = 340,000); recombinant PAFAH1B3, FP-rhodamine probe, fluorescence polarization; inhibition, % at 3.39 µM;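 active means inhibition above the screen-wide average of all tested compounds plus 3 SD, cut at about 25% in these data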
PAFAH2 inh = PAFAH2 (human) inhibition; Q99487; AID 492956; actives 0.99% (n = 340,000); recombinant PAFAH2, FP-rhodamine activity probe, fluorescence polarization; inhibition, % at 3.39 µM;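 active means inhibition above the mean over all tested compounds plus 3 SD, cut at about 30% in these data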;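 further: inhibitors block probe labeling of enzyme so polarization drops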
ATG4B inh = ATG4B (human) cysteine protease inhibition; inhibition, % at 8.33 µM; actives 0.51% (n = 340,000); AID 504462; ATG4B cleavage of LC3-PLA2, NBD-HPC fluorescence, 1 h; in the data active means inhibition above about 40%
pPAFAH FP inh = inhibitors of human plasma PAF acetylhydrolase (pPAFAH). Q13093. recombinant pPAFAH, FP-rhodamine probe fluorescence polarization. inhibition, % at 3.39 µM. actives 1.5% (n = 330,000). AID 463082;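 active means inhibition above the mean inhibition across the screen plus 3 SD, cut at about 25% in these data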;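 further: inhibitors block binding of the rhodamine activity-based probe so polarization drops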
PAFAH1B2 FP inh = blocks human PAF acetylhydrolase 1b catalytic subunit 2; P68402; recombinant PAFAH1B2, FP-rhodamine activity probe, fluorescence polarization; inhibition, % at 3.39 µM; actives 1.2% (n = 340,000);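 active means inhibition above the mean of all tested compounds plus 3 SD, cut at about 24% in these data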
A number is an active result; n = inactive; x = no result given; + = active, no number. Sampled rows, rich in hits. Any-hit rate of the full collection: about 3%.

SMILES | DAGLB inh | PAFAH1B3 inh | PAFAH2 inh | ATG4B inh | pPAFAH FP inh | PAFAH1B2 FP inh
CN(CC(=O)Nc1ccccc1Br)C(=O)c1cc([N+](=O)[O-])ccc1N1CCOCC1 | n | + | 139 | n | n | 176
COc1ccc(OCCn2c(C)nc3ccccc32)cc1 | n | x | x | x | x | x
COc1ccc(C2=NN(c3ccc(C(=O)O)cc3)C(c3ccc(OC)c(OC)c3)C2)cc1 (stereo not drawn) | n | n | n | n | 27 | n
CN(Cc1ccccc1F)C(=O)CCNC(=O)c1ccc(C(C)(C)C)cc1 | n | n | n | n | n | 28
O=C(COC(=O)CNC(=O)c1ccccc1Cl)Nc1ccccc1Cl | n | n | n | n | n | n
COC1=C/C(=C/c2c(N)n3c(nc2=O)sc2cc(S(C)(=O)=O)ccc23)C=CC1=O | n | n | n | n | n | n
O=C(CN1c2cccc3cccc(c23)S1(=O)=O)NC1CCCCC1 | n | n | n | n | 29.5 | n
O=C(O)c1ccc(CSc2nnnn2-c2ccc(F)cc2)cc1 | n | n | n | n | n | n
CNC(=O)c1cc(C(=O)c2ccc(Cl)cc2)c(Br)[nH]1 | n | n | n | n | n | 37
Cn1c2ccccc2c2cc(/C=N/NC(=O)c3ccc(N)cc3)ccc21 | n | n | n | n | 31 | n
O=C(CCNS(=O)(=O)c1ccccc1)OCC(=O)c1ccc(F)cc1 | n | n | n | n | 34 | n
CC(C)CN(C(=O)COC(=O)c1c2c(nc3ccccc13)CCC2)c1c(N)n(Cc2ccccc2)c(=O)[nH]c1=O | n | n | n | n | n | n
CCOC(=O)c1oc2ccccc2c1CSc1nnnn1-c1ccc(OC)cc1 | n | n | n | n | n | n
Cc1ccc(C(C(=O)NC(C)(C)C)N(Cc2cccnc2)C(=O)C(=O)NC2CCCCC2)o1 (stereo not drawn) | n | n | n | n | n | n
Nc1[nH]nc2ncc3cc4ccccc4nc3c12 | n | n | n | n | 30 | n
Cc1ccc(S(=O)(=O)NCc2ccc(C(=O)NCCN(Cc3ccccc3)C(C)C)cc2)cc1 | n | n | n | n | n | n
CN(C)c1ccc(N=Cc2ccco2)cc1 | n | n | n | n | 28 | n
O=C(c1cc(S(=O)(=O)N2CCN(c3ccccc3)CC2)ccc1Cl)N1CCCCCCC1 | n | n | n | n | 31.5 | n
CCc1ccc2[nH]c(C(=O)N(C)c3ccc(F)cc3F)cc2c1 | n | n | n | n | n | n
O=S(=O)(O)c1cc(O)c2ccc(Nc3ccccc3)cc2c1 | n | 42.5 | 65.8 | n | x | n
CCOc1ccc(OCCC(=O)OCC(=O)Nc2cc(C)nn2-c2ccccc2)cc1 | n | n | n | n | n | n
Cc1ccc(CSCc2ccc(C(=O)O)o2)cc1 | n | n | n | n | n | 29
CCN(CC)C(=O)[C@H]1C[C@H](CC(=O)NC/C=C(\C)CCC=C(C)C)C(=O)N2CCc3c([nH]c4cc(-c5ccco5)ccc34)[C@]12C | n | n | n | n | 33 | n
O=C(O)c1cccc(N/N=C/c2ccc(OC(F)(F)F)cc2)c1 | n | n | n | n | n | n
COc1ccc(NS(=O)(=O)c2ccc(C(=O)NCC3(N4CCOCC4)CCCCC3)cc2)cc1 | n | n | n | n | 31 | n
SMILES | DAGLB inh | PAFAH1B3 inh | PAFAH2 inh | ATG4B inh | pPAFAH FP inh | PAFAH1B2 FP inh
N#Cc1cc2c(nc1SCC(O)CS(=O)(=O)Cc1ccc(Cl)cc1)CCCC2 (stereo not drawn) | n | n | n | n | n | 30
O=C(c1cc(-c2ccco2)nc2ccccc12)N1CCN(Cc2ccccc2)CC1 | n | n | n | n | n | n
C[C@@H]1CN([C@@H](C)CO)C(=O)CCCn2nncc2CO[C@@H]1CN(C)S(=O)(=O)c1ccc2ccccc2c1 | n | x | x | x | x | x
Cc1ccc(S(=O)(=O)N2CCC(=O)N(CCOCc3ccc(C(F)(F)F)cc3)CC2)cc1 | n | n | n | n | 30 | n
CC(=O)C1=C(O)C(=O)N(c2ccc(S(N)(=O)=O)cc2)C1c1cccc([N+](=O)[O-])c1 (stereo not drawn) | n | n | n | n | n | n
Cc1ccccc1OCC(=O)Nc1ccc(N2CCN(C)CC2)c(Cl)c1 | n | n | n | n | n | n
O=C(NC(=S)NCc1ccccc1Cl)c1cccs1 | n | n | n | n | 27 | n
CC(Cc1n[nH]c(=S)o1)c1ccccc1 (stereo not drawn) | n | n | n | n | n | 25.8
O=[N+]([O-])c1cc(Br)c(O)c(C=Nc2ccc(N3CCOCC3)cc2)c1 | n | n | n | n | 34 | n
